Where “and” joins values, the source holds several entries; their conditions need not be identical. Equal values may be shown once. Results filed as inconclusive are left out. The source holds several records for some structures; these can differ, active in one and inactive in another. Calls of active or inactive are those of the source. Unless noted, the call rests on the fitted dose curve; in most records, active means well fitted curve in the direction sought with a large enough effect; inconclusive means small, poorly fitted or top-dose-only effect, or another doubt; inactive means no such curve, though single readings can be large; an effect the other way counts as inactive or inconclusive.
How the values were obtained:
[1] = target: Atrial natriuretic peptide receptor 1 (Homo sapiens) (UniProt P16066); assay: Natriuretic polypeptide receptor (hNpr1) antagonism - Pilot screen (AID 1347049; calls by dose curve;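 further: agonist-evoked cGMP luminescence read 20 min after hNppA addition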; further: potency means the concentration at half of the fitted maximal effect)
Sequence of Atrial natriuretic peptide receptor 1 (Homo sapiens) (P16066 whole entry, looked up): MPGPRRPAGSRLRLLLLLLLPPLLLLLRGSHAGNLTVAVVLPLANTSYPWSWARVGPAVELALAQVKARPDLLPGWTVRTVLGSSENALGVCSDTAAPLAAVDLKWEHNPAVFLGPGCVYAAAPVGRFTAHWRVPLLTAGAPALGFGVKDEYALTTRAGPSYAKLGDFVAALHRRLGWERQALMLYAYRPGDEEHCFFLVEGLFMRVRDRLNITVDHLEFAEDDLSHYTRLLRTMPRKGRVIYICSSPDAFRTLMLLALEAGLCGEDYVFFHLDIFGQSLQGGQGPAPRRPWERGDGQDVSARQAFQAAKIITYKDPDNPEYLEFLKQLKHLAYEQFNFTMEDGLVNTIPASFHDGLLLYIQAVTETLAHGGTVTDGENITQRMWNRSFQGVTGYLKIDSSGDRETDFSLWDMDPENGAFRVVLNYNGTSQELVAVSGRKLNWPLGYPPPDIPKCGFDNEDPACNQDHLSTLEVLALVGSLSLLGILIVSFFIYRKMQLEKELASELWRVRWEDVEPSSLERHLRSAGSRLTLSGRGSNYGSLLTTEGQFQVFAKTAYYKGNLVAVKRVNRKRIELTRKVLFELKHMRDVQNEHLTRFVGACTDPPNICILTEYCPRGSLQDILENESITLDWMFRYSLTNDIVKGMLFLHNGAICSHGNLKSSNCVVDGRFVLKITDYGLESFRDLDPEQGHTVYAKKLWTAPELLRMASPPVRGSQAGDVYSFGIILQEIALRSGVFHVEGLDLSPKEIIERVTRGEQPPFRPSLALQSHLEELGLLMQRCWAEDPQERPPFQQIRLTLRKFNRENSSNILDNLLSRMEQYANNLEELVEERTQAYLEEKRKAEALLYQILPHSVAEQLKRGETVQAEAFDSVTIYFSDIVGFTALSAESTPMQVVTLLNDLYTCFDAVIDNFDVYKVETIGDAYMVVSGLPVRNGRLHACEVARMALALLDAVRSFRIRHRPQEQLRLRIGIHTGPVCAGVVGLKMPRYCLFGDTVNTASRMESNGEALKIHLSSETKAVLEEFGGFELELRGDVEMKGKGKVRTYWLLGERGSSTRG
Summary of the method: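 Readout is cGMP-driven firefly luciferase luminescence in HEK293 cells carrying hNpr1 and a PDE5-domain GloSensor, read before and 20 min after 0.1 nM hNppA stimulation. Cells had 2% substrate reagent for 2 h and test compound for 30 min.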

[2] = target: Atrial natriuretic peptide receptor 2 (Homo sapiens) (UniProt P20594); assay: Natriuretic polypeptide receptor (hNpr2) antagonism - Pilot subtype selectivity assay (AID 1347050; calls by dose curve; further: potency means the concentration at half of the fitted maximal effect)
Sequence of Atrial natriuretic peptide receptor 2 (Homo sapiens) (P20594 whole entry, looked up): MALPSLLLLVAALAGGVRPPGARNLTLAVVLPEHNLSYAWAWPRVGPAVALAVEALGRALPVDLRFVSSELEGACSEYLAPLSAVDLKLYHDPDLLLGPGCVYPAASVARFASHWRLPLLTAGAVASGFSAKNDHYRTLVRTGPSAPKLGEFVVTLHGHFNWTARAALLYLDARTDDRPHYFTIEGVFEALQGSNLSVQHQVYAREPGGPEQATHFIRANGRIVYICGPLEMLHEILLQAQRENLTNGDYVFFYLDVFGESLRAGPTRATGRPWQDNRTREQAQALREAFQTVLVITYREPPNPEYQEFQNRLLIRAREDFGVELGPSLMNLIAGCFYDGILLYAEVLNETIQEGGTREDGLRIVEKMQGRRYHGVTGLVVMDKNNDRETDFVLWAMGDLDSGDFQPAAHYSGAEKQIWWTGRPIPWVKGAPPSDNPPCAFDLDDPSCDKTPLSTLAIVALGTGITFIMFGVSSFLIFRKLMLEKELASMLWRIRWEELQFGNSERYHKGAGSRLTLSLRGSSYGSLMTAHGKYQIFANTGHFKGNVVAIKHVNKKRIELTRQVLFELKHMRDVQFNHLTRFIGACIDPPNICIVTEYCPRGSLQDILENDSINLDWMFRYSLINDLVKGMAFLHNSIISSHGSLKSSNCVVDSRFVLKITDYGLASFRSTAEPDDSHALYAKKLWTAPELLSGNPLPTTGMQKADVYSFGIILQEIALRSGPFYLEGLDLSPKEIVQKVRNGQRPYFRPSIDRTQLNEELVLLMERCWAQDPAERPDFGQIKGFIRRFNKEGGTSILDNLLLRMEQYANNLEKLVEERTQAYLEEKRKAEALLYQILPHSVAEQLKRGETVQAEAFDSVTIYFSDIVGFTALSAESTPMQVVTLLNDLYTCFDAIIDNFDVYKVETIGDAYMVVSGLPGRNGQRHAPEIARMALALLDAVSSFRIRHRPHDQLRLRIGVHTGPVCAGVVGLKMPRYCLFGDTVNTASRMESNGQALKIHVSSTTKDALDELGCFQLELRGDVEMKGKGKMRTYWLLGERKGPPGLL
Summary of the method: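 Pilot selectivity screen against hNpr2: HEK293 cGMP-sensor cells are treated with LOPAC1280 compounds, then with hNppC peptide at 1 nM final. The cGMP-driven luminescence change over 20 min at room temperature is the read-out.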

[3] = NS1 protein of Zika virus - qHTS assay to identify small molecule inhibitors in human HEK 293 cells (AID 1347053); further: nearly all actives have a fitted effect of over 55% in size; further: potency means the concentration at half of the fitted maximal effect
Summary of the method: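 HEK 293; 20 h pre-culture, 37 C/5% CO2; cpd 1 h pre-infection; ZIKV MR766, MOI = 0.5, 24 h, 37 C; TR-FRET NS1 readout (two anti-NS1 Abs); norm. to no-virus vs infected.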

[4] = target: T1, Tyrosine-protein phosphatase non-receptor type substrate 1 (Homo sapiens) + Leukocyte surface antigen CD47 (Homo sapiens) (UniProt P78324+Q08722); assay: CD47-SIRPalpha protein protein interaction - HTRF assay qHTS validation (AID 1347058; active means well fitted curve in the direction sought with a large enough effect in the signal ratio, not every such curve was filed as active; the % refers to the signal ratio;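 further: recombinant soluble extracellular CD47 with His tag and biotinylated SIRPalpha domains; series mostly up to about 38 µM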)
T1 sequence (P78324 whole entry, looked up, the tested form may be a part): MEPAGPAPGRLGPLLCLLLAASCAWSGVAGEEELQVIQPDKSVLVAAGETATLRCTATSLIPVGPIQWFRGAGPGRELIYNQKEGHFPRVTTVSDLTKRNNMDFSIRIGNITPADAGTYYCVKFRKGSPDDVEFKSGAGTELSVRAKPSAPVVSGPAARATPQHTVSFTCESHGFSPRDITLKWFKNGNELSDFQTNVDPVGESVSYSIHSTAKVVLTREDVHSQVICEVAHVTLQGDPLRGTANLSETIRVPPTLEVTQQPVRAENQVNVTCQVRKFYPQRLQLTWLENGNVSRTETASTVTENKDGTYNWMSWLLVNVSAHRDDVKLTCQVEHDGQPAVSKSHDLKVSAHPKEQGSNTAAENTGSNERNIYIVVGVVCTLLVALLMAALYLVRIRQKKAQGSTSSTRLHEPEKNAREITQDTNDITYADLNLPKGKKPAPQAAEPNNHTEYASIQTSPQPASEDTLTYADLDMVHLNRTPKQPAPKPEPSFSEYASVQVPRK
T1 sequence (Q08722 whole entry, looked up, the tested form may be a part): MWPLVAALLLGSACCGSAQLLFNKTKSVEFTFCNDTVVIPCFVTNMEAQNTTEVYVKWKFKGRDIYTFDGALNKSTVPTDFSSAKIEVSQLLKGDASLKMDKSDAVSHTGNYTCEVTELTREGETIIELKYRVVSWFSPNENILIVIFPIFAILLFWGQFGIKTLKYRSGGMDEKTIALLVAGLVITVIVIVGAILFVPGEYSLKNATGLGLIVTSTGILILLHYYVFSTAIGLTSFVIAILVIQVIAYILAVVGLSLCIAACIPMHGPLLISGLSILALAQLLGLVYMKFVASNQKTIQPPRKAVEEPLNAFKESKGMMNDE
Summary of the method: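 TR-FRET read (Ch1/Ch2 ratio) of soluble extracellular CD47 and Avi-biotinylated SIRPalpha domains in PBS pH 7.4 with 0.05% IGEPAL; 7-point compound titration. Sequential 30 min room-temperature steps; non-biotinylated SIRPalpha as control inhibitor.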

[5] = target: T1, Tyrosine-protein phosphatase non-receptor type substrate 1 (Homo sapiens) + Leukocyte surface antigen CD47 (Homo sapiens); assay: CD47-SIRPalpha protein protein interaction - Alpha assay qHTS validation (AID 1347059)
Summary of the method: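 Binding is measured by AlphaScreen proximity: Ni-NTA acceptor beads capture His-CD47, streptavidin donor beads capture biotin-SIRPalpha. Each of three additions (SIRPalpha with compound, CD47, beads) incubates 30 min at room temperature protected from light.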

[6] = target: Parathyroid hormone/parathyroid hormone-related peptide receptor (Homo sapiens) (UniProt Q03431); assay: qHTS for PTHR1 Agonists: Optimization Screen against the NCGC LOPAC library (AID 1347079);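 further: GloSensor cAMP luminescence in HEK-293 GP2 cells expressing human PTHR1 with IBMX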
Sequence of Parathyroid hormone/parathyroid hormone-related peptide receptor (Homo sapiens) (Q03431 whole entry, looked up): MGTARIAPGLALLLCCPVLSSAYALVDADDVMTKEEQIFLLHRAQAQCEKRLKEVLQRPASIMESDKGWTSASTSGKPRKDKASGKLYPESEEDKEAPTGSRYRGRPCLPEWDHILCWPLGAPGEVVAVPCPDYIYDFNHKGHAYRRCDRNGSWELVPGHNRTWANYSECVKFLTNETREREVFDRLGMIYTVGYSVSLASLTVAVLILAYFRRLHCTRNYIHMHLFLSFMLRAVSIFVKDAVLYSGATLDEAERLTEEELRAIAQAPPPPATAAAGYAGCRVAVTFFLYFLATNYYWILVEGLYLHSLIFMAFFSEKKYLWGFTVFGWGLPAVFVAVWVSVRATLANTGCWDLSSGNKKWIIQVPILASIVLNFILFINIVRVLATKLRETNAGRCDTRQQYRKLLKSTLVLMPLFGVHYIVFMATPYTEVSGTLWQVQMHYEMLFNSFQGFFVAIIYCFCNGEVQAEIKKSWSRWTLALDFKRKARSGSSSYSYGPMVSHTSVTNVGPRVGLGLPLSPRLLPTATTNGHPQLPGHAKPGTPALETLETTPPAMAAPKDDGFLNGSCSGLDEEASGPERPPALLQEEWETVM
Summary of the method: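 Compounds were tested across a qHTS titration. PTHR1-expressing GP2 cells report cAMP rises via GloSensor luminescence after 1 hr compound exposure at 37C with IBMX present.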

[7] = qHTS of pediatric cancer cell lines to identify multiple opportunities for drug repurposing: Primary screen for TC32 cells (AID 1347089); further: nearly all actives have a fitted effect of over 60% in size; further: potency means the concentration at half of the fitted maximal effect
Summary of the method: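 A viability screen of TC32 cells was run over 48 h, with primary MIPE doses spanning 0.78 nM–46 µM and NPC doses 0.59 nM–46 µM. ATP luminescence (CellTiter-Glo) served as the read-out.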

[8] = target: T1, Tyrosine-protein phosphatase non-receptor type substrate 1 (Homo sapiens) + Leukocyte surface antigen CD47 (Homo sapiens); assay: CD47-SIRPalpha protein protein interaction - LANCE assay qHTS validation (AID 1347057; active means well fitted curve in the direction sought with a large enough effect in the signal ratio, with a control signal flat, not every such curve was filed as active; the % refers to the signal ratio; further: series mostly up to about 38 µM)
Summary of the method: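 First, His-tagged CD47 and Eu-labelled anti-His antibody met the compound for 30 min; next, site-specifically biotinylated SIRPalpha was added for 30 min; finally streptavidin-APC was added before reading the TR-FRET ratio.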

[9] = qHTS of pediatric cancer cell lines to identify multiple opportunities for drug repurposing: Primary screen for DAOY cells (AID 1347090); further: nearly all actives have a fitted effect of over 55% in size; further: potency means the concentration at half of the fitted maximal effect
Summary of the method: (§1)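 Cell viability, CellTiter-Glo luminescence; 500-1,000 cells/well, 8- or 11-point titration, 48 h compound exposure at 37 degrees C, 5% CO2. Controls: DMSO neutral, bortezomib 2.3 µM final as positive.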

[10] = qHTS of pediatric cancer cell lines to identify multiple opportunities for drug repurposing: Primary screen for SJ-GBM2 cells (AID 1347091); further: potency means the concentration at half of the fitted maximal effect
Summary of the method: as §1

Measured: Potency

COc1ccc2c(c1)c(CC(=O)O)c(C)n2C(=O)c1ccc(Cl)cc1
not listed: [8] | [9] | [10]
inactive: all other assays above

CCCNCC(O)COc1ccccc1C(=O)CCc1ccccc1 (configuration not stated)
inactive: all assays above

O=c1[nH]cc(F)c(=O)[nH]1
inactive: all assays above

CCOC(=O)C(C)(C)Oc1ccc(Cl)cc1
not listed: [6]
inactive: all other assays above

CN(Cc1cnc2nc(N)nc(N)c2n1)c1ccc(C(=O)N[C@@H](CCC(=O)O)C(=O)O)cc1
active: [7] 0.0066 µM | [9] 0.0266 µM | [10] 47.3 nM and 41.8 nM
not listed: [4] | [6]
inactive: all other assays above

NS(=O)(=O)c1cc2c(cc1Cl)NCNS2(=O)=O
not listed: [6]
inactive: all other assays above

CCOC(=O)c1ncn2c1CN(C)C(=O)c1cc(F)ccc1-2
not listed: [8]
inactive: all other assays above

CC(C)C(=O)Nc1ccc([N+](=O)[O-])c(C(F)(F)F)c1
active: [9] 4.69 µM
not listed: [4] | [10]
inactive: all other assays above

COc1ccccc1OCC(O)CN1CCN(CC(=O)Nc2c(C)cccc2C)CC1 (configuration not stated)
not listed: [6]
inactive: all other assays above

CN1CCN(CCCN2c3ccccc3Sc3ccc(Cl)cc32)CC1
inactive: [1] | [8] | [4] | [6] | [7]
23.5 µM (active) and inactive: [3]
active: [2] 18.5 µM

O=C(Nc1ccc([N+](=O)[O-])cc1Cl)c1cc(Cl)ccc1O
active: [1] 0.953 µM | [2] 1.31 µM | [9] 1.46 µM and 1.18 µM | [10] 1.3 µM and 743 nM
inactive and 1.48 µM (active): [3]
inactive: all other assays above

O=C(C1CCCCC1)N1CC(=O)N2CCc3ccccc3C2C1 (configuration not stated)
inactive: all assays above

COc1cc2nc(N3CCN(C(=O)c4ccco4)CC3)nc(N)c2cc1OC
active: [3] 9.35 µM
not listed: [9]
inactive: all other assays above

CC(C)Cc1ccc(C(C)C(=O)O)cc1 (configuration not stated)
not listed: [8]
inactive: all other assays above

NC(=O)NO
not listed: [7] | [10]
inactive: all other assays above

CN(C)CCOC(c1ccccc1)c1ccccc1
not listed: [7] | [8]
inactive: all other assays above

OCCN1CCN(CCCN2c3ccccc3Sc3ccc(C(F)(F)F)cc32)CC1
16.6 µM (active) and inactive: [3]
active: [10] 20.9 µM
not listed: [6] | [8]
inactive: all other assays above

CCC1(C)CC(=O)NC1=O (configuration not stated)
inactive: all assays above

COc1ccc2[nH]cc(CCNC(C)=O)c2c1
not listed: [8]
inactive: all other assays above

CCCCc1oc2ccccc2c1C(=O)c1cc(I)c(OCCN(CC)CC)c(I)c1
29.6 µM (active) and inactive: [3]
active: [9] 5.9 µM | [10] 8.33 µM
not listed: [6] | [8]
inactive: all other assays above

COc1ccccc1N1CCN(CC(O)COc2cccc3ccccc23)CC1 (configuration not stated)
not listed: [7] | [8]
inactive: all other assays above

CC(C)(Oc1ccc(C2CC2(Cl)Cl)cc1)C(=O)O (configuration not stated)
not listed: [6] | [10]
inactive: all other assays above

NCCc1cnc[nH]1
not listed: [6] | [8]
inactive: all other assays above

N[C@@H](Cc1c[nH]c2ccc(O)cc12)C(=O)O
not listed: [6] | [8]
inactive: all other assays above

CC(CCc1ccc(O)cc1)NCCc1ccc(O)c(O)c1 (configuration not stated)
not listed: [8]
inactive: all other assays above

Clc1ccc(C(c2ccccc2Cl)C(Cl)Cl)cc1 (configuration not stated)
inactive and 18.7 µM (active): [3]
not listed: [4]
inactive: all other assays above

CNCCCC12CCC(c3ccccc31)c1ccccc12
active: [3] 20.9 µM
not listed: [9] | [10]
inactive: all other assays above

NC(=O)OCC(COC(N)=O)c1ccccc1
not listed: [6]
inactive: all other assays above

CN1C2CCC1CC(OC(=O)C(CO)c1ccccc1)C2 (configuration not stated)
not listed: [8]
inactive: all other assays above

CN1CCN(C2=Nc3cc(Cl)ccc3Nc3ccccc32)CC1
active: [2] 10.4 µM
not listed: [6]
inactive: all other assays above

COc1ccc(C2CNC(=O)C2)cc1OC1CCCC1 (configuration not stated)
inactive: all assays above

Nc1ccn([C@H]2CC[C@@H](CO)O2)c(=O)n1
not listed: [8]
inactive: all other assays above

O=C(c1ccc(F)cc1)C1CCN(CCn2c(=O)[nH]c3ccccc3c2=O)CC1
not listed: [8]
inactive: all other assays above

CC(C)NCC(O)c1ccc(O)c(O)c1 (configuration not stated)
not listed: [6] | [9] | [10]
inactive: all other assays above

O=c1c(-c2ccc(O)cc2)coc2cc(O)cc(O)c12
not listed: [3]
inactive: all other assays above

Cc1cn([C@H]2C=C[C@@H](CO)O2)c(=O)[nH]c1=O
not listed: [3] | [8] | [9]
inactive: all other assays above

COc1nc(C)nc(Cl)c1NC1=NCCN1
not listed: [3] | [8]
inactive: all other assays above

Cc1ccccc1N1C(=O)c2cc(S(N)(=O)=O)c(Cl)cc2NC1C (configuration not stated)
inactive: [1] | [2] | [3] | [7] | [9] | [10]

COc1ccccc1OCCNCC(O)COc1cccc2[nH]c3ccccc3c12 (configuration not stated)
not listed: [3] | [6]
inactive: all other assays above

CN1C(C(=O)Nc2ccccn2)=C(O)c2ccccc2S1(=O)=O
not listed: [3] | [4]
inactive: all other assays above

O=C(CCCN1CCC(O)(c2ccc(Cl)cc2)CC1)c1ccc(F)cc1
inactive: [1] | [2] | [4] | [5] | [7] | [9]

Clc1ccccc1C(c1ccccc1)(c1ccccc1)n1ccnc1
not listed: [3] | [8] | [10]
inactive: all other assays above

OCCN(CCO)c1nc(N2CCCCC2)c2nc(N(CCO)CCO)nc(N3CCCCC3)c2n1
inactive: [1] | [2] | [3] | [5] | [7] | [10]

COc1cc2nc(N3CCN(C(=O)C4COc5ccccc5O4)CC3)nc(N)c2cc1OC (configuration not stated)
not listed: [3] | [8] | [10]
inactive: all other assays above

— PubChem BioAssay (NCATS)
